A selection: hits, their analogues and other compounds. The true share with any hit is near 21%.
NS1 inh: qHTS Assay for Inhibitors of Influenza NS1 Protein Function; 0.4% of 270,000 active; AID 2326, 2010; Potency, µM (doses to about 46.1 µM); calls by dose curve; note: actives are rising curves; nearly all actives have a fitted effect of over 50% in size
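Growth recovery, yeast-based: influenza A NS1 expressed in S. cerevisiae causes slow growth, and suppressors are detected by OD600. The parent strain without NS1 is used as positive control.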
Cycloheximide cs: Cycloheximide Counterscreen for Small Molecule Inhibitors of Shiga Toxin. max response, %. 12% of 300,000 active. cell reporter, cycloheximide protein synthesis inhibition counterscreen; in the data active = max response mostly above about 13%, no sharp cut-off; inactive = mostly below about 14%; note: read at 38.3 µM for the half of the compounds with a filed dose
Sm TGR inh: qHTS Assay for the Inhibitors of Schistosoma Mansoni Peroxiredoxins; Schistosoma mansoni thioredoxin glutathione reductase (TGR), Q962Y6; purified TGR, DTNB reduction, TNB absorbance 405 nm; Potency, µM (top dose mostly 114 µM), most hits filed as inhibitors; 3% of 360,000 active; AID 485364, 2010; note: nearly all actives have a fitted effect of over 60% in size
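TGR 20 nM + NADPH 100 uM (dispensed conc.), cpd preinc 15 min RT; start with NADPH (500 uM addition) then DTNB (15 mM addition). Kinetic TNB absorbance, 405 nm filter. Four-parameter Hill fit across titration.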
Pf growth 96h: Primary qHTS for delayed death inhibitors of the malarial parasite plastid, 96 hour incubation. P. falciparum luciferase reporter growth, 96 h. Potency, µM (doses to about 28.7 µM), actives largely listed as inhibitors. 6.9% of 320,000 active
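Readout is luminescence from an integrated firefly luciferase in P. falciparum. Red cells, 2% hematocrit and 0.05% parasitemia final, were cultured with compound through two parasite generations (96 hours) at 37 C, 5% CO2.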
Shiga toxin inh: A qHTS for Small Molecule Inhibitors of Shiga Toxin; Vero cells, Shiga toxin protein synthesis inhibition reporter; inhibition, % at 38.7 µM; 9.2% of 290,000 active; in the data active = inhibition mostly above about 28%, no sharp cut-off; inactive = mostly below about 43%
Pf growth 48h: Primary qHTS for delayed death inhibitors of the malarial parasite plastid, 48 hour incubation; P. falciparum luciferase growth in erythrocytes, 48 h; Potency, µM (highest dose often 28.7 µM), most hits filed as inhibitors; 5.9% of 310,000 active
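Firefly luciferase activity from engineered P. falciparum reports growth; inhibitors lower the luminescent signal. Cultures contained 2% hematocrit erythrocytes at 0.1% final parasitemia.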
Numbers stand for hits; i = inactive; ? = inconclusive; nt = no result given; + = active, no number; [ ] = remark or other dose. Unless noted, calls come from the whole dose curve; as a rule, active = well fitted curve in the direction sought with a large enough effect; inconclusive = small, poorly fitted or top-dose-only effect, or another doubt; inactive = no such curve, though single readings can be large; an effect the other way counts as inactive or inconclusive.

SMILES	NS1 inh	Cycloheximide cs	Sm TGR inh	Pf growth 96h	Shiga toxin inh	Pf growth 48h
Cn1cccc1CC(=O)N/N=C/c1ccco1	i	i	40µM	?	i	i
Fc1ccc2c(c1)C1C=CCC1C(c1cc3c(cc1Br)OCO3)N2 (stereo unspecified)	i	i	i	i	i	5.2µM
COc1ccc(OCC(=O)Nc2ccc(N3CCN(C(=O)c4ccccc4C)CC3)cc2)cc1	nt	i	i	?	i	?
O=C1C2CCCN2c2ccc(S(=O)(=O)N3CCOCC3)cc2N1Cc1ccccc1F (stereo unspecified)	?	i	i	12µM	i	?
O=C(Nc1ccc(Br)cc1)Nc1cnccn1	i	21.5	i	i	53.5	i
C=CCc1cccc(/C=N/NC(=O)c2ccccc2Br)c1O	nt	i	i	?	50	?
CC1CCN(c2nc3ccc(C(=O)O)cc3s2)CC1	i	i	i	i	i	1.2µM
O=C(CSc1nc2nn(-c3ccccc3)c(=O)c-2c2n1CCCCC2)Nc1ccccc1[N+](=O)[O-]	nt	nt	i	6.6µM	nt	?
Cc1ccc(C(=O)N2CCC3(CC2)Oc2ccc(F)cc2C(=O)C32CC(c3ccccc3)=NO2)s1 (stereo unspecified)	i	i	i	10µM	i	?
COc1ccc(CNS(=O)(=O)c2ccc(-c3ccc(=O)[nH]n3)s2)cc1OC	i	i	i	?	i	i
COc1ccc(CNC(=O)[C@H](Cc2c[nH]c3ccccc23)NC(=O)[C@@H]2Cc3ccccc3CN2)cc1	i	i	i	?	i	?
Cc1cc(=O)oc2ccc(OC(=O)CC(C)C)cc12	i	i	i	i	i	i
O=C(Nc1ccc(F)c(Cl)c1)Nc1csc2ccccc12	i	38.0	i	?	56.7	?
CSCCNC(=O)c1ccc2nc(C3CCCCC3)oc2c1	i	20	i	?	86	?
Clc1ccc(COc2ccccc2-c2ccnc3ncnn23)cc1	nt	38.7	i	i	77.3	i
CC(=O)c1ccc(N2CCN(C(=O)CCCn3c(=O)[nH]c4ccc(Br)cc4c3=O)CC2)cc1	nt	i	i	?	i	10µM
COc1ccccc1CN1CCNC(=O)C1CC(=O)NC1Cc2ccccc2C1 (stereo unspecified)	i	i	i	i	i	i
Clc1nc(-c2ccccc2)cc(-c2ccccc2)n1	i	17.2	i	?	i	i
O=C(Cn1[nH]c(=O)c2ccccc2c1=O)OCC(=O)c1ccc(Br)cc1	nt	nt	i	i	nt	i
Cc1ccc(NC(=O)c2ccc(CN3CC(=O)N4CCCCC4C3=O)cc2)cc1C (stereo unspecified)	nt	nt	i	nt	nt	nt
CC(C)CN(C(=O)COC(=O)c1c(Cl)ccc(Cl)c1Cl)C1CCS(=O)(=O)C1 (stereo unspecified)	nt	i	i	12µM	i	?
N/C(=N\OC(=O)c1ccco1)c1cccc([N+](=O)[O-])c1	i	48.2	i	i	121.0	i
Cn1c(-c2cccc3ccccc23)n[nH]c1=S	?	i	i	i	i	i
Oc1ccc(COCc2ccc(F)cc2)c2cccnc12	nt	nt	35µM	4.1µM	nt	2.9µM
CCCc1cc(C(=O)Nc2c(C)nn(Cc3ccc(Cl)c(Cl)c3)c2C)no1	nt	nt	i	nt	nt	nt
SMILES	NS1 inh	Cycloheximide cs	Sm TGR inh	Pf growth 96h	Shiga toxin inh	Pf growth 48h
CCCCCC[C@@H](O)C/C=C\CCCCCCCC(=O)O	nt	nt	nt	i	nt	i
CCCCCNc1nc2c(-c3ccccc3)nnn2c2ccccc12	nt	nt	i	nt	nt	nt
CCc1ccccc1OCC(=O)Nc1cccc(S(=O)(=O)N2CCCC2)c1	nt	nt	i	?	nt	?
N/C(=N\O)c1ccc(NC(=O)c2cccs2)cc1	i	58	i	i	109	i
O=C(O)c1cccc(C(=O)O)c1Br	i	i	i	i	i	i
C/C(=N\NC(=O)c1ccc(Cl)cc1)c1cccc(NC(=O)c2cccnc2)c1	i	38	i	i	45	i
CCOC(=O)C(=O)N/N=C/c1cccc(Br)c1	i	i	i	i	i	i
CC1(C)CC(=O)C(C=NCc2ccc3c(c2)OCO3)=C(O)C1	i	+	i	i	i	i
CCOc1cc(/C=C2/C(=N)N3OC(C)=CC3=NC2=O)ccc1OCCOc1ccccc1	i	i	i	i	i	nt
CCNS(=O)(=O)c1cc(OC)c(Cl)cc1OC	i	i	i	i	i	i
O=C(C1CCC1)N1CCN(c2ccnc3cc(Cl)ccc23)CC1	i	i	i	10µM	i	13µM
COc1ccccc1CNC(=O)COc1ccc(S(=O)(=O)N2CCCC2)cc1	i	i	i	i	i	13µM
O=C(/C=C/c1ccccc1)Nn1cnc2ccccc2c1=O	i	21	i	?	i	i
Oc1ccccc1/C=N/Nc1ccccc1	i	47.9	i	i	196.7	i
COc1ccc2c(c1)N(C)/C(=C/c1cccc[n+]1C)S2	i	i	i	?	i	0.37µM
Cc1nn2c(-c3ccc(S(=O)(=O)N4CCN(CCO)CC4)o3)nnc2c2ccccc12	i	i	i	10.4µM	i	9.28µM
Cc1nn(C)cc1CN1CCCC(C(=O)c2ccc(-c3ccccc3)c(F)c2)C1 (stereo unspecified)	i	i	i	i	i	15µM
NC(=S)Nc1ccc(S(=O)(=O)c2ccc(NC(N)=S)cc2)cc1	i	i	i	i	i	i
O=C(CCc1nnc2ccc(NCc3ccco3)nn12)N1CCN(c2ccc(F)cc2)CC1	i	i	i	i	i	i
Cc1ccccc1NC(=S)NCc1ccc2c(c1)cc(C)n2C	?	i	i	i	i	i
CCCC(=O)Nc1sc2c(c1C#N)CCCC2	i	33	i	i	74	i
O=C(Cc1ccc([N+](=O)[O-])cc1)Nc1ccc2c(c1)OCO2	nt	i	i	i	i	i
C[C@H](NC(=O)c1[nH]cnc1C(=O)N[C@H](C)c1ccccc1)c1ccccc1	nt	nt	i	i	nt	?
CC[C@H](C)[C@H](NC(=O)[C@H](CCC(=O)O)NC(=O)[C@H](CO)NC(=O)[C@@H](NC(=O)[C@@H](N)CO)C(C)C)C(=O)N[C@@H](CCC(N)=O)C(=O)N[C@@H](CC(C)C)C(=O)N[C@@H](CCSC)C(=O)N[C@@H](Cc1cnc[nH]1)C(=O)N[C@@H](CC(N)=O)C(=O)N[C@@H](CC(C)C)C(=O)NCC(=O)N[C@@H](CCCCN)C(=O)N[C@@H](Cc1cnc[nH]1)C(=O)N[C@@H](CC(C)C)C(=O)N[C@@H](CC(N)=O)C(=O)N[C@@H](CO)C(=O)N[C@@H](CCSC)C(=O)N[C@@H](CCC(=O)O)C(=O)N[C@@H](CCCNC(=N)N)C(=O)N[C@H](C(=O)N[C@@H](CCC(=O)O)C(=O)N[C@@H](Cc1c[nH]c2ccccc12)C(=O)N[C@@H](CC(C)C)C(=O)N[C@@H](CCCNC(=N)N)C(=O)N[C@@H](CCCCN)C(=O)N[C@@H](CCCCN)C(=O)N[C@@H](CC(C)C)C(=O)N[C@@H](CCC(N)=O)C(=O)N[C@@H](CC(=O)O)C(=O)N[C@H](C(=O)N[C@@H](Cc1cnc[nH]1)C(=O)N[C@@H](CC(N)=O)C(=O)N[C@@H](Cc1ccccc1)C(=O)N[C@H](C(=O)N[C@@H](C)C(=O)N[C@@H](CC(C)C)C(=O)NCC(=O)O)C(C)C)C(C)C)C(C)C	nt	i	nt	nt	i	nt
CCOC(=O)c1ccc(NC(=S)N(CCCN2CCCC2)Cc2cccs2)cc1	i	i	i	?	i	i
SMILES	NS1 inh	Cycloheximide cs	Sm TGR inh	Pf growth 96h	Shiga toxin inh	Pf growth 48h
Cc1ccccc1Nc1nc(N)nc(COC(=O)c2cccn2C)n1	i	36	i[11.4 µM]	i	69	nt
CCN(c1ccccc1)S(=O)(=O)c1ccc(NC(=O)c2nc(SC)ncc2Cl)cc1	nt	nt	i	nt	nt	nt
O=C(c1cccc([N+](=O)[O-])c1)c1ccccn1	i	i	i	i	i	i
COc1ccc(-c2c[n+]3c4n2CCCCC4=C(c2ccccc2)C3)cc1	i	i	i	6.57µM	i	?
COC(=O)c1c(NC(=O)CC2SC(N)=NC2=O)sc2c1CCC(C(C)(C)C)C2 (stereo unspecified)	?	i	i	?	i	i
Cc1ccccc1C(=O)N1CCc2c([nH]c3ccccc23)C1C(F)(F)F (stereo unspecified)	i	i	i	?	i	11.7µM
CN(C)C1=NC[C@H](Cc2ccccc2)N1CCCCc1ccccc1	nt	nt	i	?	nt	13µM
